# High-throughput results (PubChem)
# This is a sample that favours compounds with a hit; in the whole collection about 7.5% have one here.
# VP16 counter = VP16 counterscreen qHTS for inhibitors of ROR gamma transcriptional activity; Potency, µM (series often up to 53.6 µM), without a hit: top-dose activity, negative = inhibition, hits mostly inhibitors; Drosophila S2 Gal4-VP16 UAS-luciferase, luminescence, 20 h; 3.5% of 310,000 active;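 further: Gal4-VP16 expression switched on by copper sulfate through the metallothionein promoter; potency means the concentration at half of the fitted maximal effect; nearly all actives have a fitted effect of over 50% in size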
# TSHR antag = Antagonists of the Thyroid Stimulating Hormone Receptor: HTS campaign; Thyrotropin receptor (Homo sapiens), P16473; TSHR-expressing cells, TSH-stimulated cAMP HTRF, 2 h; active compounds read low; activity change, negative = inhibition, % at 11.5 µM; 0.2% of 330,000 active; AID 504810, 2011;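 active means activity change below a set negative limit, meaning inhibition stronger than a set level, cut at about -70% in these data; inconclusive means activity change between two set negative limits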
#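 TSHR-expressing cells were treated with compounds, then stimulated with TSH at EC80 (4nM final) for 2 hours at 37 deg C. Cellular cAMP was measured by HTRF competition between lysate cAMP and cAMP-d2 for a cryptate-labelled anti-cAMP antibody.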
# ELG1 DNA repair = qHTS screen for small molecules that inhibit ELG1-dependent DNA repair in human embryonic kidney (HEK293T) cells expressing luciferase-tagged ELG1; HEK293T ELG1-luciferase reporter, luminescence, 16 h; DNA damage induced by 5-fluorouridine; Potency, µM (titrated, usually from 46.1 µM), inactives show at the top dose activity change, negative = inhibition, actives largely listed as inhibitors; 2.3% of 330,000 active; AID 504467, 2011; further: potency means the concentration at half of the fitted maximal effect; nearly all actives have a fitted effect of over 55% in size
#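 Quantitative HTS, concentration-response format. 2,000 cells/well co-treated with 5-fluorouridine and compound, 16 hr in 5% CO2 at 37 °C; ONE-Glo luminescence read after 30 min.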
# RORg inh = qHTS for inhibitors of ROR gamma transcriptional activity; AID 2551, 2010; 5.4% of 310,000 active; Potency, µM (doses to about 53.6 µM), without a hit: at the top dose activity change, negative = inhibition, usual class: inhibitors; Drosophila S2 Gal4-RORgamma UAS-luciferase reporter, 20 h; further: potency means the concentration at half of the fitted maximal effect; nearly all actives have a fitted effect of over 60% in size
#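 Read-out: Photinus luciferase luminescence; inhibitors lower reporter signal. Insect Schneider cells with Gal4-ROR gamma fusion under metallothionein promoter, UAS reporter; 700 uM final copper sulfate induction, 20 hr, ambient temperature.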
# B2AR arrestin = qHTS assay of beta-arrestin-biased ligands of beta2-adrenergic receptor. beta-arrestin recruitment to beta2AR, cell-based reporter. AID 492947, 2010. 0.02% of 330,000 active. Potency, µM (highest dose often 46.1 µM), without a hit: at the highest dose activation, actives largely listed as activators;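 further: potency means the concentration at half of the fitted maximal effect; 0% = DMSO controls and full agonism = EC100 isoproterenol or metaproterenol; nearly all actives have a fitted effect of over 65% in size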
# Target sequence (P07550 whole entry, looked up): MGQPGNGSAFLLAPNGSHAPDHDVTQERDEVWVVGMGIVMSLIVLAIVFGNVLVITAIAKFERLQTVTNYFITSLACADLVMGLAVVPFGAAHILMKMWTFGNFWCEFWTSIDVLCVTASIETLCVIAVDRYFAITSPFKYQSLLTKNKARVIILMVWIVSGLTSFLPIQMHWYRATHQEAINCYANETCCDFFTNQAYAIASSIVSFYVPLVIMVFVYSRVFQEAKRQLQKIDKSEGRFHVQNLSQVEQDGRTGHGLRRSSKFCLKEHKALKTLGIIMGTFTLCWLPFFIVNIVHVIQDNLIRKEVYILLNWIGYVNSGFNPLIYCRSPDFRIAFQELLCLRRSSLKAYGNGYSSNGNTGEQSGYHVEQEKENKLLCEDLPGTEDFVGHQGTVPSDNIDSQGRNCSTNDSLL
# The depositor's hits bear a star; ? = inconclusive; . = no result shown; [ ] = dose if it differs, or a comment. Unless noted, the call rests on the fitted dose curve; in most records, active means well fitted curve in the direction sought with a large enough effect; inconclusive means small, poorly fitted or top-dose-only effect, or another doubt; inactive means no such curve, though single readings can be large; an effect the other way counts as inactive or inconclusive. Unless noted, on the % scale 0 is the no-effect control and ±100 the full control effect.
SMILES,VP16 counter,TSHR antag,ELG1 DNA repair,RORg inh,B2AR arrestin
CC(=O)Nc1ccc(OCC(O)Cn2c(C)nc3ccccc32)cc1 (centres undefined),7.9µM*,14,13%,?,0%
Cc1ccccc1N1C(=O)CC(Sc2nnc(-c3ccccc3)o2)C1=O (centres undefined),4µM*,10,16%,3.2µM*,0%
CN(C)c1ccc(C(CNC(=O)COc2ccc(Cl)cc2)N2CCCC2)cc1 (centres undefined),-4%,-1,8%,10%,-1%
Nc1ncnc2n[nH]c(Nc3ccc(F)cc3)c12,-5%,-15,.,36%,.
CNC(=S)Nc1ccc(OC(F)(F)F)cc1,10µM*,-5,7%,7.1µM*,0%
Cc1sc2ncnc(NCC(O)c3ccc([N+](=O)[O-])cc3)c2c1C (centres undefined),5µM*,-48,?,?,0%
Cc1ccc(CN(Cc2ccccc2)C(=S)Nc2ccccc2C)o1,?,-10,9%,7.1µM*,-1%
C[C@H](CO)N1C[C@H](C)[C@@H](CN(C)C)Oc2c(NS(=O)(=O)c3ccccc3)cccc2C1=O,.,-3,14%,.,0%
CCOc1ccc(CCNC(=O)CS(=O)Cc2nc(-c3ccccc3C)oc2C)cc1OCC (centres undefined),7%,1,?,-8%,-1%
CCCCCC(=O)Nc1cccc(C2=NOC3(C2)C[C@@H](C(N)=O)N(C(=O)c2cc([N+](=O)[O-])cc([N+](=O)[O-])c2)C3)c1 (some centres undefined),2%,-6,-2%,6%,-1%
COc1ccc2c(c1)Cc1sc(NC(=O)c3ccccc3)nc1-2,-26%,-15,?,11µM*,0%
O=C(Oc1ccccc1)N1CCC2(CCCN(c3ccccn3)C2)CC1,-4%,.,.,-28%,.
Cc1cccc(NC(=S)NC(C)C(c2cccs2)N2CCN(C)CC2)c1C (centres undefined),-9%,-4,14%,?,0%
Cc1nc2ccc(Br)cc2c2c1CC(CO)O2 (centres undefined),2%,-5,1%,-8%,0%
O=[N+]([O-])c1cccc(S(=O)(=O)N2CCCCC2)c1,-3%,-3,2%,6%,-1%
O=C(NCc1ccco1)c1ccc([N+](=O)[O-])o1,2%,9,-12%,5µM*,0%
Nc1cccnc1Sc1ccc([N+](=O)[O-])cn1,?,-1,1%,4µM*,-2%
CC1CCc2c(sc3[nH]c(=S)n(C)c(=O)c23)C1 (centres undefined),0.89µM*,13,?,0.56µM*,0%
COCCNC(=O)c1ccc2c(c1)NC(=O)CS2,-14%,7,7%,2%,-1%
Cc1cccc(NCc2nc3ccccc3n2Cc2ccccc2)c1,?,1,?,1µM*,0%
O=c1ccc2ccc(Oc3ccc([N+](=O)[O-])cc3[N+](=O)[O-])cc2o1,?,-4,?,10µM*,-1%
CS(=O)(=O)Nc1cccc(C2=NN(C(=O)c3ccccc3)C(c3cccs3)C2)c1 (centres undefined),0%,16,?,-3%,1%
Cc1cccc(-c2nnc(SCCC(=O)N3CCOCC3)o2)c1,7.1µM*,25,?,?,0%
N/C(=N\OC(=O)c1cccc2ccccc12)c1ccc(Br)cc1,5µM*,10,?,10µM*,0%
O=C(Nc1nc2ccccc2[nH]1)C12CC3CC(CC(C3)C1)C2,10µM*,0,?,6.3µM*,0%
COc1cc(C(=O)NC(=S)Nc2ccc([N+](=O)[O-])cc2C)cc(OC)c1OC,?,-2,-24%,?,-1%
Cc1ccc(C)c(Oc2coc3cc(OCC(=O)Nc4ccccc4C(C)C)ccc3c2=O)c1,-9%,-8,26µM*,?,0%
CCCCc1ccc(-c2csc(/C(C#N)=C\c3ccc(C)o3)n2)cc1,1%,-5,-2%,2%,0%
